{
  "source": "PubChem BioAssay AID720690",
  "about": "(Broad Institute, 2013)",
  "note": "Entries with a potency or affinity are not part of this list. Calls of active or inactive are those of the source.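 The calls were made as follows: active = every repeat run showing a signal drop whose fitted half-maximal concentration is at most twice the top tested concentration; inconclusive = repeat runs disagree, or flat partial drop, or poor fit; inactive = the rest.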",
  "data": [
    {"assay": "HEK293T cytotoxicity, dose response, cytotoxicity control for miR-122 modulator project, cell-based, activator set, cherry-pick (AID 720690)", "conditions": "HEK293T viability, CellTiter-Glo luminescence, 48 h; series mostly up to 26 µM", "values": [
      {"smiles": "CNC(=O)C[C@@H]1CC[C@H]2[C@H](COc3ccc(NC(=O)c4cccc(OC)c4)cc3C(=O)N2C)O1", "outcome": "inactive"},
      {"smiles": "C[C@@H]1CN([C@@H](C)CO)S(=O)(=O)c2ccc(C#CC3CC3)cc2O[C@@H]1CN(C)C(=O)c1cccc(F)c1", "outcome": "inactive"},
      {"smiles": "O=C(Nc1ccc(F)cc1)N1C[C@H]2[C@@H](c3ccccc31)[C@H](CO)N2C(=O)c1ccncc1", "outcome": "inactive"},
      {"smiles": "CCNC(=O)Nc1ccc2c(c1)C(=O)N(C)[C@H]1CC[C@H](CC(=O)NCCN3CCCC3)O[C@@H]1CO2", "outcome": "inactive"},
      {"smiles": "COCCN(C[C@@H]1[C@H](c2ccccc2)[C@@H](CO)N1C(=O)C1CCC1)C(C)=O", "outcome": "inactive"},
      {"smiles": "CC(=O)N1[C@H](CN(C(=O)c2ccc(F)cc2)C(C)C)[C@@H](c2ccccc2)[C@@H]1CO", "outcome": "inactive"},
      {"smiles": "O=C(NC[C@@H]1N[C@@H](CO)[C@H]1c1ccccc1)C1CCC1", "outcome": "inactive"},
      {"smiles": "COc1cccc(CNC(=O)C[C@@H]2CC[C@H]3[C@H](COc4ccc(NC(C)=O)cc4C(=O)N3C)O2)c1", "outcome": "inactive"},
      {"smiles": "CCC(=O)NC[C@H]1[C@H](c2ccc(C3=CCCC3)cc2)[C@H](CO)N1C(C)=O", "outcome": "inactive"},
      {"smiles": "Cc1cc(C(=O)Nc2ccc3c(c2)C(=O)N(C)[C@H]2CC[C@H](CC(=O)N[C@H](C)c4ccccc4)O[C@H]2CO3)no1", "outcome": "inactive"},
      {"smiles": "C[C@@H]1CN([C@H](C)CO)C(=O)c2cc(-c3cccc(C#N)c3)cnc2O[C@H]1CN(C)C(=O)C1CCC1", "outcome": "inactive"},
      {"smiles": "CCCNC(=O)N1[C@H](CNC(C)=O)[C@H](c2ccc(C3=CCCC3)cc2)[C@@H]1CO", "outcome": "inactive"},
      {"smiles": "Cc1[nH]c(=O)c(C#N)cc1-c1ccccc1", "outcome": "inactive"},
      {"smiles": "CN1C(=O)c2cc(NC(=O)c3cccc(F)c3)ccc2OC[C@@H]2O[C@@H](CC(=O)O)CC[C@H]21", "outcome": "inactive"},
      {"smiles": "CN1C(=O)c2cc(NC(=O)c3cccc(F)c3)ccc2OC[C@@H]2O[C@@H](CC(=O)NC3CCC3)CC[C@H]21", "outcome": "inactive"},
      {"smiles": "CC(=O)Oc1ccc2c(c1)C(=O)c1ccccc1CO2", "outcome": "inactive"},
      {"smiles": "CO[C@H]1CN(C)C(=O)c2cc(NC(C)=O)ccc2OC[C@@H](C)N(C(=O)c2ccccn2)C[C@H]1C", "outcome": "inactive"},
      {"smiles": "CC(=O)N(C)C[C@H]1Oc2cc(/C=C/c3ccccc3)ccc2S(=O)(=O)N([C@@H](C)CO)C[C@H]1C", "outcome": "inactive"},
      {"smiles": "COc1cccc(NC(=O)N(C)C[C@@H]2Oc3ncc(C#Cc4ccncc4)cc3C(=O)N([C@@H](C)CO)C[C@H]2C)c1", "outcome": "inactive"},
      {"smiles": "COCC(=O)Nc1ccc2c(c1)C(=O)N(C)[C@H]1CC[C@@H](CC(=O)NCCCN(C)C)O[C@@H]1CO2", "outcome": "inactive"},
      {"smiles": "CSc1cccc(NS(=O)(=O)c2ccccc2)c1", "outcome": "inactive"},
      {"smiles": "CN(C)C(=O)c1ccc(-c2ccc([C@H]3[C@@H](CO)N4CCCCN(C(=O)C5CCCC5)C[C@@H]34)cc2)cc1", "outcome": "inactive"},
      {"smiles": "CC(C)NC(=O)Nc1ccc2c(c1)C(=O)N(C)[C@@H]1CC[C@H](CC(=O)NCC(F)(F)F)O[C@H]1CO2", "outcome": "inactive"},
      {"smiles": "C[C@@H]1CCCCO[C@H](CN(C)CC2CCCCC2)[C@H](C)CN([C@H](C)CO)C(=O)c2cc(NC(=O)Nc3ccc4c(c3)OCO4)ccc2O1", "outcome": "inactive"},
      {"smiles": "CN1C[C@H]2[C@@H](c3ccccc31)[C@@H](CO)N2C(=O)C1CCOCC1", "outcome": "inactive"},
      {"smiles": "COc1cccc(NC(=O)C[C@@H]2CC[C@@H]3[C@@H](COc4ccc(NS(=O)(=O)c5cccc(F)c5)cc4C(=O)N3C)O2)c1", "outcome": "inactive"},
      {"smiles": "COC(=O)C[C@H]1CC[C@@H]2[C@@H](COc3ccc(NC(=O)Nc4cccc(F)c4)cc3C(=O)N2C)O1", "outcome": "inactive"},
      {"smiles": "COc1cccc(OCc2cc(/C=N/Nc3ccc(C(=O)O)cc3)ccc2OC)c1", "outcome": "inactive"},
      {"smiles": "CN1C(=O)c2cc(NC(=O)Cc3ccccc3)ccc2OC[C@@H]2O[C@@H](CC(=O)NCc3ccc(Cl)cc3)CC[C@H]21", "outcome": "inactive"},
      {"smiles": "COC(=O)C[C@@H]1CC[C@@H]2[C@@H](COc3ccc(NS(=O)(=O)c4ccccc4F)cc3C(=O)N2C)O1", "outcome": "inactive"},
      {"smiles": "CCC(=O)N1[C@H](CO)[C@H](c2ccccc2)[C@@H]1CN(C(C)C)S(C)(=O)=O", "outcome": "inactive"},
      {"smiles": "CNC(=O)C[C@H]1CC[C@@H]2[C@H](COc3ccc(NC(=O)Nc4cccc(F)c4)cc3C(=O)N2C)O1", "outcome": "inactive"},
      {"smiles": "Cc1cccc(NC(=O)Nc2ccc3c(c2)C(=O)N(C)[C@@H]2CC[C@@H](CC(=O)NCc4ccccc4Cl)O[C@H]2CO3)c1", "outcome": "inactive"},
      {"smiles": "C/C=C/c1ccc([C@H]2[C@H](CO)N[C@H]2CN(C)S(=O)(=O)c2ccccc2)cc1", "outcome": "inactive"},
      {"smiles": "CC(=O)Nc1ccc2c(c1)C(=O)N(C)[C@H]1CC[C@@H](CC(=O)NCc3ccc4c(c3)OCO4)O[C@@H]1CO2", "outcome": "inactive"},
      {"smiles": "COCC(=O)Nc1ccc2c(c1)C(=O)N(C)[C@@H]1CC[C@H](CC(=O)Nc3cn(C)nc3C)O[C@H]1CO2", "outcome": "inactive"},
      {"smiles": "Cc1cc(C(F)F)n2ncc(C(=O)NCCc3ccccc3Cl)c2n1", "outcome": "inactive"},
      {"smiles": "COc1ccc(N2CCN(C(=O)CSc3nnc(CNc4ccccc4)o3)CC2)cc1", "outcome": "inactive"},
      {"smiles": "O=C(Nc1ccccc1N1CCN(C(=O)c2ccc(Cl)cc2)CC1)c1cccnc1", "outcome": "inactive"},
      {"smiles": "C[C@@H]1CN([C@@H](C)CO)S(=O)(=O)c2ccc(/C=C/c3ccccc3)cc2O[C@@H]1CN(C)C(=O)NC1CCCCC1", "outcome": "inactive"}
    ]}
  ]
}
